# Out of some 200,000 compounds screened, about 1,600 (0.8%) were called active.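 The calls were made as follows: active = plate Z-score above 3 for both tubulin-high and condensed-nucleus cell shares, with cell loss under 80%, at 10 µM; inactive = the rest, inconclusive results apart.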 The list comes from a sample in which actives are over-represented; it also holds similar structures and randomly drawn compounds.
# Test: tubulin staining increase by stabilizing compounds – imaging, high-content imaging, primary screen (AID 2205);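 as to % tubulin-high responders: anti alpha tubulin signal scored within the nucleus-defined area of each cell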;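 as to toxicity: 0% = mean cell density of plate MIN control wells and 100% = no cells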
# Settings: HeLa tubulin immunostaining HCS, 24 h, at 10 µM; % Hoechst-high responders: measured here: nuclear condensation Hoechst responders, stronger effect = higher value, share of cells brighter than vehicle mean+2SD; % tubulin-high responders: stronger effect = higher value, share of cells brighter than vehicle mean+2SD; toxicity: measured here: cytotoxicity by cell density
SMILES,% Hoechst-high responders [%],% tubulin-high responders,toxicity [%]
O=C1CC(=O)Nc2cc(S(=O)(=O)N3CCN(c4cccc(C(F)(F)F)c4)CC3)ccc2N1,10.2,22.1% (active),36.8
Cc1ccc(-c2cc(=O)c3ccc(Cl)cc3[nH]2)cc1,1.34,2.15% (inactive),1.49
CCCc1nc2c(c(=O)c3ccccc3n2C)c(=O)n1C1CCCCCC1,3.07,3.44% (inactive),9.47
CC1Cc2ccccc2N1S(=O)(=O)c1c(N)n(C)c(=O)n(C)c1=O (stereo not drawn),3.17,3.06% (inactive),7.69
O=C(c1cc(=O)c2ccccc2o1)N1CCN(c2ccccc2)CC1,2.26,4.68% (inactive),10.7
CN(C)Cc1ccc(F)cc1Sc1cc(Cl)ccc1Cl,2.47,4.07% (inactive),10
COc1cc2c(cc1OC)CN(C(=O)c1cc(=O)c3ccccc3o1)CC2,50.5,42.7% (active),31.7
C/C(=N\NC(=O)c1ccccc1C)c1ccc(N2CCOCC2)cc1,0.821,1.28% (inactive),5.09
CNC(=S)N/N=C/c1cn(Cc2ccc(C)cc2)c2ccccc12,11.2,25.5% (active),51.6
CN1CCN(C(=O)/C(=C\c2ccc3c(c2)OCO3)NC(=O)c2cccs2)CC1,1.07,1.67% (inactive),6.65
CCCCC(=O)NNC(=S)NC(=O)C(c1ccccc1)c1ccccc1,1.83,2.83% (inactive),2.74
O=C(COC(=O)c1cnc(Cl)c(Cl)c1)NCc1ccco1,2.45,2.71% (inactive),7.79
CC1(C)CC(=O)C(CC(=O)N2CCC(Cc3ccccc3)CC2)C(=O)C1,2.54,4.67% (inactive),7.14
Cc1ccc(-c2csc(SCC(=O)Nc3cc(C)on3)n2)cc1,0.903,2.28% (inactive),2.29
CCN1/C(=C\c2ccc3ccccc3[n+]2CC)Sc2cc(C)ccc21,5.5,8.18% (active),19.1
Cc1cccc(C(=O)Nc2ccccc2C(=O)NCc2cccnc2)c1,2.76,2.92% (inactive),4.59
COc1ccccc1N1CC(O)=C(c2nc3ccccc3s2)C1=N,9.29,17.8% (active),14.3
O=C(N/N=C/c1c(Cl)[nH]c2ccccc12)c1sc2ccccc2c1Cl,42.8,18.9% (active),32.3
O=C(Nc1ccccc1)/C(=C/c1ccc([N+](=O)[O-])cc1)NC(=O)c1ccccc1,4.34,2.81% (inactive),7.05
CCOc1cccc(C(=O)Nc2nnc(-c3cccs3)s2)c1,2.31,1.76% (inactive),5.03
O=C(/C=C/c1cccs1)NCc1cccnc1,2.05,2.55% (inactive),5.06

SMILES,% Hoechst-high responders [%],% tubulin-high responders,toxicity [%]
CC1=C(C(=O)OCc2ccccc2)C(c2ccco2)n2ncnc2N1 (stereo not drawn),2.47,2.96% (inactive),10.1
C=CCSC1=C(C#N)C(c2cc(Br)c(O)c(OC)c2)CC(=O)N1 (stereo not drawn),5.45,1.66% (inactive),9.07
CCOc1ccc(NS(=O)(=O)c2ccc(C)c(C(N)=O)c2)cc1,2.61,1.97% (inactive),4.14
O=C(c1snnc1-c1ccccc1)N1CCOCC1,2.21,5.38% (inactive),8.24
Cc1noc(C)c1S(=O)(=O)Nc1ccc(C(=O)N2CCN(c3ccc(F)cc3)CC2)cc1,2.09,1.32% (inactive),5.68
CCOC(=O)N1CCN(C(=O)c2ccccc2N(Cc2ccccc2)S(=O)(=O)c2ccc(OC)cc2)CC1,60.4,17.8% (active),42.6
COc1ccc(C2C(C#N)=C(N)Oc3cc(N)ccc32)cc1OC (stereo not drawn),17.3,44.5% (active),68
COc1ccc(-n2nnnc2-c2nc3ccccc3s2)cc1,2.51,4.84% (inactive),1.66
CCCCNC(=O)CSc1nc2n[nH]c(C)c2c(=N)n1-c1cccc(Cl)c1C,2.38,2% (inactive),5.31
Cc1ccc2nc(-c3ccccn3)cc(C(=O)Nc3ccc4c(c3)OCO4)c2c1,2.11,3.85% (inactive),5.75
O=C(COC(=O)Cn1cnc2ccccc2c1=O)NCc1ccccc1Cl,1.88,6.58% (inactive),5.1
CCC(C)(C(=O)Nc1ccccc1C)N(C(=O)CNC(C)=O)c1ccc(C)cc1 (stereo not drawn),3.25,4.21% (inactive),4.1
Cc1ccsc1C(=O)N/N=C/c1ccc([N+](=O)[O-])cc1,2.36,3.58% (inactive),0.132
COCC(C)n1c(C)cc(C(=O)COc2ccc(C)nc2[N+](=O)[O-])c1C (stereo not drawn),1.67,1.5% (inactive),6.06
COc1ccc(-c2csc(Nc3ccc(O)cc3)n2)cc1,4.55,6.13% (inactive),2.94
CC(=O)c1cc(-c2ccccc2)n(CC(=O)NC2CCCCC2)c1C,1.48,1.98% (inactive),2.82
Cc1nccn1CCCNC(=O)CC1C(=O)NCCN1Cc1ccc(Cl)c(F)c1 (stereo not drawn),2.31,2.68% (inactive),1.05
COc1ccc(C(=O)NC(=S)Nc2ccc(N3CCCC3)cc2)cc1OC,1.47,1.79% (inactive),9.06
COC(=O)C1=C(Nc2ccc(OC)cc2)C=C(C)C(C(=O)OC)C1c1ccc(C)cc1 (stereo not drawn),1.91,2.3% (inactive),12.1
Cc1ccc(C2=Nc3c(ccc4ccccc34)C(c3ccncc3)=NN2)cc1,2.17,4.68% (inactive),5.9

# Reference: PubChem BioAssay AID2205 (University of Pittsburgh Molecular Library Screening Center, 2009)
